Laboratory results reported in the supplement of paper PMC11732987, “Enantioselective OTUD7B fragment discovery through chemoproteomics screening and high-throughput optimisation” (Communications Chemistry, 2025).

Legend:
Assay in all cases: log2 ratio of Biotin-Ahx-Ub-VS probe labelling (fragment/DMSO); higher = less target engagement (more negative = stronger competition), active = hit call of the paper (q ≤ 0.05, log2 ratio ≤ -1)
Details in all cases: compound concentration: 200 uM; treatment time: 3 h
[1] = biological target: USP34 (UniProt Q70CQ2)
Procedure, shortened: (§1)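 HEK293T lysate (495 µg per sample, in Tris/CHAPS/IGEPAL buffer with protease inhibitors) was treated in triplicate with fragment at 200 µM or with DMSO for 3 h. It was then treated with Biotin-Ahx-Ub-VS (0.5 µM final) for 1 h. Labelled DUBs were NeutrAvidin-enriched, digested with LysC and trypsin, and run by diaPASEF LC-MS/MS. Spectronaut label-free quantities were global-median-normalised. Values are average log2 ratios fragment/DMSO by unpaired t-test, using proteins with ≥2 unique peptides.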

[2] = biological target: T1, USP36 (UniProt Q9P275)
T1 sequence (whole entry): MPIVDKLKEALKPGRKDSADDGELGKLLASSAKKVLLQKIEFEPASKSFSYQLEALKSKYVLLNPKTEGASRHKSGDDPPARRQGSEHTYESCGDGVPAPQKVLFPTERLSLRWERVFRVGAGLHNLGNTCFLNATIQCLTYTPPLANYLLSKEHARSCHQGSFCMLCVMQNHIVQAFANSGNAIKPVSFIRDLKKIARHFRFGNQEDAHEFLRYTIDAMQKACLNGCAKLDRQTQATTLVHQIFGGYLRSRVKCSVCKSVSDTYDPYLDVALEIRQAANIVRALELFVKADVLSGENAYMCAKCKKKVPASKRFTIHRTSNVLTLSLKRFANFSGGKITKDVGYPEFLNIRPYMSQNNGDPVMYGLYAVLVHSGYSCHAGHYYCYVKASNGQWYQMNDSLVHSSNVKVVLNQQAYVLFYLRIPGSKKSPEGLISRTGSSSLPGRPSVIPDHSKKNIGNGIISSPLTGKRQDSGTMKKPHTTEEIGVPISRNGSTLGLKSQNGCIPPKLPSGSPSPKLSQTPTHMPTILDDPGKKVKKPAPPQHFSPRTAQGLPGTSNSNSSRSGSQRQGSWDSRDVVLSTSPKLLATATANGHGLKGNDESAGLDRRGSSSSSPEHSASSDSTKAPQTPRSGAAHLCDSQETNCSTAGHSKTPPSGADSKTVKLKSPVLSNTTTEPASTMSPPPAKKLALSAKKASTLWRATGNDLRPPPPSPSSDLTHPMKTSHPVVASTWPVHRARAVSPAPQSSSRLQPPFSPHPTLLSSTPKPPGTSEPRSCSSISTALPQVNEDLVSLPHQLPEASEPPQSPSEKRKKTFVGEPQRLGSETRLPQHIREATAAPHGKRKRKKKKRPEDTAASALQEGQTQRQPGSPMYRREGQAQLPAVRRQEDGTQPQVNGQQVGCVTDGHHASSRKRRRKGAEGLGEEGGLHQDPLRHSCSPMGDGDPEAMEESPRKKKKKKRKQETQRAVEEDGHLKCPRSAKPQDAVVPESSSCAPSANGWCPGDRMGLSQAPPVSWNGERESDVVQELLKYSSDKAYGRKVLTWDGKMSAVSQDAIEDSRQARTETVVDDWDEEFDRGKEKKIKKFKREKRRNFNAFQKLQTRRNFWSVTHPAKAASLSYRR
Procedure, shortened: as §1

[3] = biological target: T2, USP38 (UniProt Q8NB14)
T2 sequence (whole entry): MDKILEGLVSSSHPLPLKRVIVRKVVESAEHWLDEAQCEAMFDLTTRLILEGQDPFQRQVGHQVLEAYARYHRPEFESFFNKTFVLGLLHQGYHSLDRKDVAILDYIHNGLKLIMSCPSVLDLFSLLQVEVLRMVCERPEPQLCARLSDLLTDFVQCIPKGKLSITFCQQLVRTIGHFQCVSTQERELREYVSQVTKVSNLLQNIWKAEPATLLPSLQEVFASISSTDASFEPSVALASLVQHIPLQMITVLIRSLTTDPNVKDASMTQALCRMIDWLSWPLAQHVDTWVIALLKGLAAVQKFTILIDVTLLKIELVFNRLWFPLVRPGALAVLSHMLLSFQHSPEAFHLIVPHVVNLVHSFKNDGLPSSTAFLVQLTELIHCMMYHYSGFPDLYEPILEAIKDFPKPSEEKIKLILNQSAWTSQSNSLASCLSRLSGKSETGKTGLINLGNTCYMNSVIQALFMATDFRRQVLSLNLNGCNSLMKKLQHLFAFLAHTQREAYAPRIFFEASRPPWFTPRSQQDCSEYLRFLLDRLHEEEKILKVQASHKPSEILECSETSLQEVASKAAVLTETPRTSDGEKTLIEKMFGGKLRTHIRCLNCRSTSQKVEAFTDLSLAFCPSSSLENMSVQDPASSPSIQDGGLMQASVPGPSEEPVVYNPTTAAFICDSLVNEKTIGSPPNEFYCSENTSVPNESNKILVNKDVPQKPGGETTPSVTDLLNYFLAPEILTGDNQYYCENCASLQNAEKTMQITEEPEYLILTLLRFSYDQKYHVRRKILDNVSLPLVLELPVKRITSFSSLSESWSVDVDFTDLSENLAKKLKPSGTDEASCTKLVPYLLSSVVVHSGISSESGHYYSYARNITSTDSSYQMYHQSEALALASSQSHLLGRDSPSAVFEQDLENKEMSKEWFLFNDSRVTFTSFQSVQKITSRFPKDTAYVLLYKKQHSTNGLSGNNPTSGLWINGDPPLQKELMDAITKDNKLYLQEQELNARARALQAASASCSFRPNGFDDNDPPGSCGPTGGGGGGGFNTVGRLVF
Procedure, shortened: as §1

[4] = biological target: T3, USP39 (UniProt Q53GS9)
T3 sequence (whole entry): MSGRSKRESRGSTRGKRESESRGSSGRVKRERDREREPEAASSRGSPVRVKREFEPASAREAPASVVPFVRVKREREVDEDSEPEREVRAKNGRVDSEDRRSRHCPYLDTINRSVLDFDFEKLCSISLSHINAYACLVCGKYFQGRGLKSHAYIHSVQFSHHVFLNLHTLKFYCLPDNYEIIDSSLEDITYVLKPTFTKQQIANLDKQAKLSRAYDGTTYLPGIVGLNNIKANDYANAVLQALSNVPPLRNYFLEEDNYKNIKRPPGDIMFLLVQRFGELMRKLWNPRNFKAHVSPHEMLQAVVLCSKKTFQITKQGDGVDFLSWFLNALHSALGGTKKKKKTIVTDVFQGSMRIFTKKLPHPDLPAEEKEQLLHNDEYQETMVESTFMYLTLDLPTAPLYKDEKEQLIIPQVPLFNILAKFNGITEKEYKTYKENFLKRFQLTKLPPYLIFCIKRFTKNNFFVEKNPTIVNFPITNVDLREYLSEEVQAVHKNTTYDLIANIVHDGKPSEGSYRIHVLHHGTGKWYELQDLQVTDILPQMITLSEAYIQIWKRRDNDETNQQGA
Procedure, shortened: as §1

[5] = biological target: T4, USP4 (UniProt Q13107)
T4 sequence (whole entry): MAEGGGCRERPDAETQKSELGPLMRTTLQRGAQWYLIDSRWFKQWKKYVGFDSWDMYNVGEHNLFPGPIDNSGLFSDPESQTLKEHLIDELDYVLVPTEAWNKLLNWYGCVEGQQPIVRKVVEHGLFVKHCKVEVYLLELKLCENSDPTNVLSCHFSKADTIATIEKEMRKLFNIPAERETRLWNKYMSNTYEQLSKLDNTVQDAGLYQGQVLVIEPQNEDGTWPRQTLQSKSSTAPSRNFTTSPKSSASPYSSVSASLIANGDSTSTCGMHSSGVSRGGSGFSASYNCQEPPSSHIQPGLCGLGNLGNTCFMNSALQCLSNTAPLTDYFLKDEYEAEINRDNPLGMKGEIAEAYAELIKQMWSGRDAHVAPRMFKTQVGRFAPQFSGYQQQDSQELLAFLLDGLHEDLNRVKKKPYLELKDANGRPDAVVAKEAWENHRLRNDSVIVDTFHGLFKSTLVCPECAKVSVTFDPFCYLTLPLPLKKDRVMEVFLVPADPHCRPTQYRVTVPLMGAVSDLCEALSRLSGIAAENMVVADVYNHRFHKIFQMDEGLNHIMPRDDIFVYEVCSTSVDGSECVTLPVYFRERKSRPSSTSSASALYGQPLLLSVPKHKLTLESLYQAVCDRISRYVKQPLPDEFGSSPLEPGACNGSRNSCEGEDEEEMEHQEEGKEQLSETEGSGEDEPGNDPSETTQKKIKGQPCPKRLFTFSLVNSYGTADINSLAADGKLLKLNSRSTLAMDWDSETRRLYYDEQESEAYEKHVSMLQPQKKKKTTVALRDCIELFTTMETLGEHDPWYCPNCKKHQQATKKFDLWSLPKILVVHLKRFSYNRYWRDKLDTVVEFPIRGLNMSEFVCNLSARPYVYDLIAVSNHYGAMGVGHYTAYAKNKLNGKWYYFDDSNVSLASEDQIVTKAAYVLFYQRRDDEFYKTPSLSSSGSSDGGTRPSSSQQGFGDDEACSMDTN
Procedure, shortened: as §1

Measured: log2 ratio of Biotin-Ahx-Ub-VS probe labelling

Chain of USP34 (Q70CQ2 whole entry, the tested form may be a part): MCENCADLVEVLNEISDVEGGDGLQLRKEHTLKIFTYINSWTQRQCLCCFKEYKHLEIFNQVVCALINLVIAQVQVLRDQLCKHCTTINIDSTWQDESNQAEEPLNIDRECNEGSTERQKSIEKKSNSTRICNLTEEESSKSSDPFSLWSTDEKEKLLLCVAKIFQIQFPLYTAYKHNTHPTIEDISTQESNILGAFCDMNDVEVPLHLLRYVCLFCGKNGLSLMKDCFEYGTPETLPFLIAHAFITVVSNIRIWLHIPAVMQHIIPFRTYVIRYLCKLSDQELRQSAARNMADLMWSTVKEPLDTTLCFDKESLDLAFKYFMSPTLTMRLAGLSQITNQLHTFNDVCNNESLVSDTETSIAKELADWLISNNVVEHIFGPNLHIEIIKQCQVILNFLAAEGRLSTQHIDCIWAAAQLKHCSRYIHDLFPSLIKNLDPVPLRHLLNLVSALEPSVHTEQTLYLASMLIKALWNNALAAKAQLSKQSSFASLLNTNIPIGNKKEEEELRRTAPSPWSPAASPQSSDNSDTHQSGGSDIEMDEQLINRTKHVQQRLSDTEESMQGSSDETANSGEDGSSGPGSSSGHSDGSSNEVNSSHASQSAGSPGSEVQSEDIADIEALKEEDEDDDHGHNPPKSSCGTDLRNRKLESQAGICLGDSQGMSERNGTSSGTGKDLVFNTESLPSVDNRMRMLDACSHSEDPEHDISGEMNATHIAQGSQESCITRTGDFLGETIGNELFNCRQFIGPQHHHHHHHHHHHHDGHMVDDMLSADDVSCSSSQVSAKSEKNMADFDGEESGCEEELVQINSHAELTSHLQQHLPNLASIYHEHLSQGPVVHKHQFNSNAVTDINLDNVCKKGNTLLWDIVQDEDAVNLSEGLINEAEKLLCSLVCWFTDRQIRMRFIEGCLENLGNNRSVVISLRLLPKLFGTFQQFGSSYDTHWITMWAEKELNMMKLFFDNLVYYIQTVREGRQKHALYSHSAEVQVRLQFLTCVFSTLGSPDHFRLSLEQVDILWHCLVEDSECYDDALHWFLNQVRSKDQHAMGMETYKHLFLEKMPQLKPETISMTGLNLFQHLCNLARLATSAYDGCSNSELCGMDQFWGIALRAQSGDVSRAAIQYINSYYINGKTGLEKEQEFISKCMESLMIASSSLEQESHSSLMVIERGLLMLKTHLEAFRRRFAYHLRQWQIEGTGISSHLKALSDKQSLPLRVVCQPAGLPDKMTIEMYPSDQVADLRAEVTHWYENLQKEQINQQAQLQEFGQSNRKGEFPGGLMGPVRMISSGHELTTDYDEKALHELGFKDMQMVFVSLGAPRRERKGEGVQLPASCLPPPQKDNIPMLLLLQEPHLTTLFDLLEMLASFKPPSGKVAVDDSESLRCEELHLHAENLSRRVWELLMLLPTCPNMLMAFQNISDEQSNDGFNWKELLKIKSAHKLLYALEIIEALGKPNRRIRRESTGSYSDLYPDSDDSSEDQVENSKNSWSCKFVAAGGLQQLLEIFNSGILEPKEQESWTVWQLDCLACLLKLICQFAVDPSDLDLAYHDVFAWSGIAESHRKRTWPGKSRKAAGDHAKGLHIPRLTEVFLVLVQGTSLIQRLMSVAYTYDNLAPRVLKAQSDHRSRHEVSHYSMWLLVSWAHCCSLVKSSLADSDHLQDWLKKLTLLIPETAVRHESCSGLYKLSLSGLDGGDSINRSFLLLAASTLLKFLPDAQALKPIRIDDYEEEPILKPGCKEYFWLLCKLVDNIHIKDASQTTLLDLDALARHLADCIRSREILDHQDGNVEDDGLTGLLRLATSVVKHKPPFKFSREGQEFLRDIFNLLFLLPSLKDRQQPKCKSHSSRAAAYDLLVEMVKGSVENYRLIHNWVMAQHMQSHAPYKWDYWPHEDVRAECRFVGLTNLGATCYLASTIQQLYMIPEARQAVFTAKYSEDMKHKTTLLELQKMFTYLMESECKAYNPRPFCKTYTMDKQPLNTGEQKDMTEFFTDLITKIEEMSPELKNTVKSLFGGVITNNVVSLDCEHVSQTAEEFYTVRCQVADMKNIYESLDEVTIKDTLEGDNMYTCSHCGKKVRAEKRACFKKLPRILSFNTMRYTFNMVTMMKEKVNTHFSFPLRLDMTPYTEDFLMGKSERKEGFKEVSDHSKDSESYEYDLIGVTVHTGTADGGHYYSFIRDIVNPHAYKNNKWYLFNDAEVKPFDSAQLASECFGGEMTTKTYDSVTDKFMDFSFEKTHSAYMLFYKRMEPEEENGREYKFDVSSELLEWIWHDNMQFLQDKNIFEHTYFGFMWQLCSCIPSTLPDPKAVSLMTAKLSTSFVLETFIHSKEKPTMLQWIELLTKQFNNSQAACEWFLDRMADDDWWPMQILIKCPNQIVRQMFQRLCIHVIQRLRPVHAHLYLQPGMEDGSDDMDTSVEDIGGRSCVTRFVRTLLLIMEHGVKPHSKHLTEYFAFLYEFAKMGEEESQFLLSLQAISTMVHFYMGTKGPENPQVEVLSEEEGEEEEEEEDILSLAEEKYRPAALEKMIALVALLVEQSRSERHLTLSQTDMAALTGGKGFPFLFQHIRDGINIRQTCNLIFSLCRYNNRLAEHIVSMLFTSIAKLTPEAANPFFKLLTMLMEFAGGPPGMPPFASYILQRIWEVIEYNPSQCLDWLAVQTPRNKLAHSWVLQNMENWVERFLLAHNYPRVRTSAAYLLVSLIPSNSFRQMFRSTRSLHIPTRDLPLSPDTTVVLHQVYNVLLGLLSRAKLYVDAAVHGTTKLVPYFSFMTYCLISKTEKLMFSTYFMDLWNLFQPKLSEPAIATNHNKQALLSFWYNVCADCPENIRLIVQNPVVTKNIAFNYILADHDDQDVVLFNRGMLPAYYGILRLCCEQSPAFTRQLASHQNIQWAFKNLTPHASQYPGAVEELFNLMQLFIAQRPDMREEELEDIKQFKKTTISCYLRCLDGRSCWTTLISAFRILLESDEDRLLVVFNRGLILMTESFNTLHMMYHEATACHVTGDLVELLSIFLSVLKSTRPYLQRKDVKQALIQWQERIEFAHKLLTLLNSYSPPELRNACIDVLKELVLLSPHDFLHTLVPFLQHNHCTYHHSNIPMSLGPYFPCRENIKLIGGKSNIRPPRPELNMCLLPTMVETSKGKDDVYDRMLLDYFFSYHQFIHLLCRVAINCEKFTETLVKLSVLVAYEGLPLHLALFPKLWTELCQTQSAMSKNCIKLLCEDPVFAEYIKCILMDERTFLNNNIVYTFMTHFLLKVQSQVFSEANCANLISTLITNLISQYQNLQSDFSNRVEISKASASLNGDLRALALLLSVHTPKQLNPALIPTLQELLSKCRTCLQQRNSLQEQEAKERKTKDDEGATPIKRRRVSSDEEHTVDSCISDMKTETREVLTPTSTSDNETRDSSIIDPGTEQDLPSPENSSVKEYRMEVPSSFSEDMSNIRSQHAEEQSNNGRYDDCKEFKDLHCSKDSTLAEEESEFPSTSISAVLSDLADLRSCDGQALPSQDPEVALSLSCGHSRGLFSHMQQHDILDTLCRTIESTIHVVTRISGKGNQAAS

COCC[C@@H](NC(=O)CCl)c1ccccc1
inactive: [1] -0.0495 | [2] -0.11 | [3] 0.0786 | [4] -0.0498 | [5] 0.0432
